{"source": "the supplement of paper PMC7411054"}
{"tested_on": "WPMY1-GM130-SQSTM1", "experiment": "lowest phenotypically active concentration; higher = less potent", "conditions": "treatment time: 24 h", "procedure,_shortened": "(§1)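 After 24 h at 0.3, 1, 3 or 9 µM, with four wells per treatment, fifteen gene-edited A549, HepG2 and WPMY1 reporter lines carrying BFP, GFP and RFP/FusionRed were imaged live. Each well's live-cell features were expressed relative to solvent control wells. Deviation required ≥3 of 4 wells past the 95th percentile of control Euclidean distances, and reproducibility a median replicate Pearson correlation over the 95th percentile of non-replicates. Phenotypic activity rested on both.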", "units": {"lowest phenotypically active concentration": "µM"}}
{"compound": "CC[C@H](C)[C@H](NC(=O)OCc1ccccc1)C(=O)N[C@@H](CCC(=O)OC(C)(C)C)C(=O)N[C@@H](C)C(=O)N[C@H](C=O)CC(C)C", "lowest phenotypically active concentration": "≤ 0.3"}
{"compound": "CN1CCN(C2=Nc3cc(Cl)ccc3Nc3ccccc32)CC1", "note": "[clozapine]", "lowest phenotypically active concentration": 9}
{"compound": "Cc1cc(C(C)(C)C)c(O)c(C)c1CC1=NCCN1", "note": "[oxymetazoline]", "lowest phenotypically active concentration": 3}
{"compound": "CCOc1cc(N2CCC(O)CC2)ccc1Nc1ncc2c(n1)N(C)c1ccccc1C(=O)N2C", "lowest phenotypically active concentration": 3}
{"compound": "Cc1c2oc3c(C)ccc(C(=O)NC4C(=O)NC(C(C)C)C(=O)N5CCCC5C(=O)N(C)CC(=O)N(C)C(C(C)C)C(=O)OC4C)c3nc-2c(C(=O)NC2C(=O)NC(C(C)C)C(=O)N3CCCC3C(=O)N(C)CC(=O)N(C)C(C(C)C)C(=O)OC2C)c(N)c1=O", "note": "(centres undefined) [Actinomycin D]", "lowest phenotypically active concentration": "≤ 0.3"}
{"compound": "N#Cc1c(NC(=O)c2cccc3ccccc23)sc2c1CCCC2", "lowest phenotypically active concentration": "≤ 0.3"}
{"compound": "CN1C/C(=C/c2ccc(B(O)O)cc2)C(=O)/C(=C/c2ccc(B(O)O)cc2)C1", "lowest phenotypically active concentration": "≤ 0.3"}
{"compound": "Nc1ccn([C@@H]2O[C@H](CO)[C@@H](O)C2(F)F)c(=O)n1", "note": "[gemcitabine]", "lowest phenotypically active concentration": "≤ 0.3"}
{"compound": "Oc1ccc(Nc2nc(-c3ccc(Cl)cc3)cs2)cc1", "lowest phenotypically active concentration": 3}
{"compound": "CCN1CCN(c2ccc(Nc3cc(N(C)C(=O)Nc4c(Cl)c(OC)cc(OC)c4Cl)ncn3)cc2)CC1", "lowest phenotypically active concentration": 9}
{"compound": "Cc1nc(NC(=O)N2CCC[C@H]2C(N)=O)sc1-c1ccnc(C(C)(C)C(F)(F)F)c1", "note": "[alpelisib]", "lowest phenotypically active concentration": 3}
{"compound": "CCN(CC)CCCC(C)Nc1ccnc2cc(Cl)ccc12", "note": "(centres undefined) [chloroquine]", "lowest phenotypically active concentration": 3}
{"compound": "C/C(=C/c1ccc(C(=O)O)cc1)c1ccc2c(c1)C(C)(C)CCC2(C)C", "lowest phenotypically active concentration": 3}
{"compound": "Cc1ccc(S(=O)(=O)/C=C/C#N)cc1", "lowest phenotypically active concentration": 9}
{"compound": "O=c1cc(-c2cccc3c2Sc2ccccc2S3)oc(N2CCOCC2)c1", "lowest phenotypically active concentration": 9}
{"compound": "CC(C)CCN1c2nc(Nc3cc(F)c(O)c(F)c3)ncc2N(C)C(=O)C1C", "note": "(centres undefined)", "lowest phenotypically active concentration": "≤ 0.3"}
{"compound": "Nc1cc(C(F)(F)F)c(-c2cc(N3CCOCC3)nc(N3CCOCC3)n2)cn1", "note": "[buparlisib]", "lowest phenotypically active concentration": 1}
{"compound": "COc1cc([C@@H]2c3cc4c(cc3[C@@H](O[C@@H]3O[C@@H]5CO[C@@H](C)O[C@H]5[C@H](O)[C@H]3O)[C@H]3COC(=O)[C@H]23)OCO4)cc(OC)c1O", "note": "[etoposide]", "lowest phenotypically active concentration": 1}
{"compound": "COc1cc2c(NC3CCN(C(C)C)CC3)nc(C3CCCCC3)nc2cc1OCCCN1CCCC1", "lowest phenotypically active concentration": "≤ 0.3"}
{"tested_on": "WPMY1-TP53BP1-CLTA", "experiment": "lowest phenotypically active concentration; higher = less potent", "conditions": "treatment time: 24 h", "procedure,_shortened": "as §1", "units": {"lowest phenotypically active concentration": "µM"}}
{"compound": "O=c1[nH]cc(F)c(=O)[nH]1", "note": "[5-Fluorouracil]", "lowest phenotypically active concentration": 9}
{"compound": "CC[C@H](C)[C@H](NC(=O)OCc1ccccc1)C(=O)N[C@@H](CCC(=O)OC(C)(C)C)C(=O)N[C@@H](C)C(=O)N[C@H](C=O)CC(C)C", "lowest phenotypically active concentration": "≤ 0.3"}
{"compound": "CCN1CCN(C(c2cccnc2)c2cc(Cl)c3cccnc3c2O)CC1", "note": "(centres undefined)", "lowest phenotypically active concentration": 9}
{"compound": "CCOc1cc(N2CCC(O)CC2)ccc1Nc1ncc2c(n1)N(C)c1ccccc1C(=O)N2C", "lowest phenotypically active concentration": 3}
{"compound": "Cc1c2oc3c(C)ccc(C(=O)NC4C(=O)NC(C(C)C)C(=O)N5CCCC5C(=O)N(C)CC(=O)N(C)C(C(C)C)C(=O)OC4C)c3nc-2c(C(=O)NC2C(=O)NC(C(C)C)C(=O)N3CCCC3C(=O)N(C)CC(=O)N(C)C(C(C)C)C(=O)OC2C)c(N)c1=O", "note": "(centres undefined) [Actinomycin D]", "lowest phenotypically active concentration": "≤ 0.3"}
{"compound": "N#Cc1c(NC(=O)c2cccc3ccccc23)sc2c1CCCC2", "lowest phenotypically active concentration": "≤ 0.3"}
{"compound": "CN1C/C(=C/c2ccc(B(O)O)cc2)C(=O)/C(=C/c2ccc(B(O)O)cc2)C1", "lowest phenotypically active concentration": 3}
{"compound": "Nc1ccn([C@@H]2O[C@H](CO)[C@@H](O)C2(F)F)c(=O)n1", "note": "[gemcitabine]", "lowest phenotypically active concentration": "≤ 0.3"}
{"compound": "Oc1ccc(Nc2nc(-c3ccc(Cl)cc3)cs2)cc1", "lowest phenotypically active concentration": 9}
{"compound": "Cc1nc(NC(=O)N2CCC[C@H]2C(N)=O)sc1-c1ccnc(C(C)(C)C(F)(F)F)c1", "note": "[alpelisib]", "lowest phenotypically active concentration": 3}
{"compound": "CCN(CC)CCCC(C)Nc1ccnc2cc(Cl)ccc12", "note": "(centres undefined) [chloroquine]", "lowest phenotypically active concentration": 9}
{"compound": "C/C(=C/c1ccc(C(=O)O)cc1)c1ccc2c(c1)C(C)(C)CCC2(C)C", "lowest phenotypically active concentration": 3}
{"compound": "O=c1cc(-c2cccc3c2Sc2ccccc2S3)oc(N2CCOCC2)c1", "lowest phenotypically active concentration": 3}
{"compound": "CC(C)CCN1c2nc(Nc3cc(F)c(O)c(F)c3)ncc2N(C)C(=O)C1C", "note": "(centres undefined)", "lowest phenotypically active concentration": "≤ 0.3"}
{"compound": "Nc1cc(C(F)(F)F)c(-c2cc(N3CCOCC3)nc(N3CCOCC3)n2)cn1", "note": "[buparlisib]", "lowest phenotypically active concentration": 3}
{"compound": "COc1cc([C@@H]2c3cc4c(cc3[C@@H](O[C@@H]3O[C@@H]5CO[C@@H](C)O[C@H]5[C@H](O)[C@H]3O)[C@H]3COC(=O)[C@H]23)OCO4)cc(OC)c1O", "note": "[etoposide]", "lowest phenotypically active concentration": 1}
{"compound": "CCN1CCN(c2cc(-c3ccc(F)cc3)c3c(n2)CCCCCC3)CC1", "note": "[blonanserin]", "lowest phenotypically active concentration": 9}
{"compound": "COc1cc2c(NC3CCN(C(C)C)CC3)nc(C3CCCCC3)nc2cc1OCCCN1CCCC1", "lowest phenotypically active concentration": 1}
{"compound": "COc1cc2ncn(-c3cc(OCc4ccccc4C(F)(F)F)c(C(N)=O)s3)c2cc1OC", "lowest phenotypically active concentration": 1}
{"compound": "Cc1nc(NC(=O)N2CCC[C@H]2C(N)=O)sc1-c1csc(C(C)(C)C)n1", "lowest phenotypically active concentration": 3}
